A number with no mark means an inactive call. Calls of active or inactive are those of the source.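 The calls were made as follows: active = inhibition at or above 50% relative to wild type and mutant plate controls; inactive = inhibition below 50%.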

The experiment can be described thus: loss of swimming-algae plug formation – whole organism, Chlamydomonas reinhardtii, WT vs cilia-less mutant, absorbance, 96-well, primary screen (AID 463189).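 Also: 0% = wild type cc124 cells in DMSO and 100% = ciliumless bld1 mutant cells.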 Particulars: Chlamydomonas reinhardtii gravitaxis, OD600 absorbance, 2 days; at 10 µM; stronger effect = higher value.
`COCCCNc1nc(-c2ccncc2)nc2ccccc12`: the inhibition is 138% (active).
For `CCOC(=O)c1cc2c(=O)n3ccccc3nc2n(Cc2ccccc2Cl)c1=N`, the inhibition was 12.4%.
The figure for `COc1ccc(N/C=C(\C#N)c2nc3ccccc3n2C)c(OC)c1` is 1.37%; for `Cc1c(C)c2cc(Cl)c(O)c(CN3CCN(C)CC3)c2oc1=O` it is 14%; for `Cc1cc(N2C(=O)C(=O)/C(=C(/O)c3ccccc3)C2c2cccc(Br)c2)no1` (stereo unspecified) it is -10.3%.
The same measure for `CC1=CC(c2ccccc2)n2nc(N3C(=O)C4CC=CCC4C3=O)nc2N1` (stereo unspecified): -3.33%; for `O=c1[nH]c(-c2ccccn2)nc2ccccc12`: 34.7%; for `COc1ccccc1N(Cc1cc2cccc(C)c2[nH]c1=O)C(=O)C(C)C`: 28.4%.
The same measure for `COc1ccc(NCc2cc3ccccc3[nH]c2=O)cc1`: 7.35%; for `CN1CCN(Cc2c(O)ccc3c(-c4ccccc4)cc(=O)oc23)CC1`: 8.71%; for `COc1ccc(/C(O)=C2/C(=O)C(=O)N(CCN3CCOCC3)C2c2ccccn2)cc1OC` (stereo unspecified): 6.74%.
As for `CC12CCC(C(=O)N(CCC#N)CCC#N)(CC1=O)C2(C)C` (stereo unspecified), the inhibition is 20.6%.
With `Cc1cccc(C)c1N1C(=O)C2ON(c3ccccc3)C(c3ccncc3)C2C1=O` (stereo unspecified), the inhibition was -6.35%.
The figure for `CCCc1cc(=O)oc2c(CN3CCN(C)CC3)c(O)c(Cl)cc12` is -8.3%.
The figure for `COCCN(CCOC)C(=O)C12CCC(C)(C(=O)C1)C2(C)C` (stereo unspecified) is -24.6%.
The figure for `c1ccc(-c2nc(NCC3CCCO3)c3ccccc3n2)nc1` (stereo unspecified) is 24.6%.
